Results taken from PubChem BioAssay AID449762 (Southern Research Specialized Biocontainment Screening …, 2010).
Hit rate of the full screen: of about 330,000 compounds, about 1,900 (0.58%) were called active. Roughly 4% stayed inconclusive and do not appear here. Not all results are given here. Measured potencies and affinities stand elsewhere. Unmarked numbers belong to inactive results. Rule as the data show it: inconclusive = inhibition above about 70% without an active follow-up result; inactive = below that.

Assay: M. tuberculosis growth inhibition, HTS (AID 449762);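 also: bacterial growth assessed after seven days of incubation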
Details: M. tuberculosis H37Rv growth inhibition, 7H9 media; at 25 µM; stronger effect = higher value
Compound `Cc1ccc(-c2cc(C(=O)N3CCOCC3)no2)cc1` has an inhibition of 6.22%.
For `O=C(O)c1cccnc1Nc1cccc(C(F)(F)F)c1`, the inhibition was -0.01%.
With `CNC(=O)c1cccnc1Nc1cccc(C(F)(F)F)c1` the inhibition was -4.06%.
With `Cc1ccc(C(=O)N(CC(=O)NC2CCCC2)c2cccc(F)c2)s1` the inhibition was 9.2%.
`CN(C)CCCNC(=O)c1ccc(-c2cc(O)c3ncccc3c2)cc1` gave an inhibition of 3.92%.
In the case of `CN1CCN(c2cc(-c3cc(O)c4ncccc4c3)ccn2)CC1`, the inhibition is reported as 28.5%.
`CC1(c2cccc(Br)c2)NC(=O)N(CC(=O)NC2CCCCC2)C1=O` (configuration not stated) showed an inhibition of 3%.
In the case of `CCCCN1C(=O)c2ccc(C(=O)OCC(=O)NCCc3ccc(S(N)(=O)=O)cc3)cc2C1=O`, the inhibition is reported as -4.61%.
For `O=C(NCC(c1cccs1)N1CCOCC1)c1ccc([N+](=O)[O-])cc1` (configuration not stated), the inhibition was 2.63%.
With `O=C(NCC(c1cccs1)N1CCOCC1)c1cccc([N+](=O)[O-])c1` (configuration not stated) the inhibition was -5.61%.
`CCOc1ccc(NC(=O)CN(C)C(=O)Cc2ccsc2)cc1OCC` showed an inhibition of -3.21%.
In the case of `CCOC(=O)Cn1cnc2c(nnn2-c2ccc(OC)cc2)c1=O`, the inhibition is reported as -2.34%.
`CCOc1cc(/C=C2\N=C(C)OC2=O)cc(Cl)c1OCC(=O)OC` showed an inhibition of -3.74%.
For `O=C(C1CCCN1S(=O)(=O)c1cccc2nsnc12)N1CCCCCC1` (configuration not stated), the inhibition was 2.56%.
Compound `Cc1nnc(SCC(=O)NCc2ccc(F)cc2)[nH]c1=O` has an inhibition of 0.54%.
In the case of `O=S(Cc1ccc(Br)cc1)Cc1nnc(SCc2c(Cl)cccc2Cl)n1-c1ccccc1` (configuration not stated), the inhibition is reported as -2.91%.
Compound `O=S(Cc1ccc(Br)cc1)Cc1nnc(SCc2ccc(Br)cc2)n1-c1ccccc1` (configuration not stated) has an inhibition of 57%.
`CCOC(=O)c1ccc(S(=O)(=O)NNC(=O)Cc2csc(C)n2)cc1` showed an inhibition of 1.7%.
`CCOc1ccc(CCNC(=O)c2cccc(S(=O)(=O)N3CC(C)OC(C)C3)c2)cc1OCC` (configuration not stated) showed an inhibition of 2.57%.
Work on `CC(C)(C)C(=O)Nc1ccc(N2CCN(c3ccc(C(F)(F)F)cn3)CC2)nc1` yielded an inhibition of -0.97%.
Compound `CC(=O)Nc1ccc(N2CCN(c3ccc(C(F)(F)F)cn3)CC2)nc1` has an inhibition of 17.9%.
For `c1ccc(OCCCCn2cnc3ccccc32)cc1`, the inhibition was 4.06%.
With `c1ccc2c(c1)ncn2CCCOc1ccc2c(c1)CCC2` the inhibition was 68.5%.
`O=C(O)CCCC(=O)N1N=C(c2ccccc2)CC1c1ccc2nccnc2c1` (configuration not stated) gave an inhibition of 0.01%.
`O=C(N/C(=C\c1cccc([N+](=O)[O-])c1)C(=O)N1CCCCC1)c1cccs1` showed an inhibition of -1.22%.
In the case of `COCC(=O)NC(c1ccccc1)c1ccccc1`, the inhibition is reported as 1.57%.
Compound `O=C(c1c[nH]c2ccccc12)C(O)C(c1ccccc1)N1CCOCC1` (configuration not stated) has an inhibition of -0.62%.
Compound `CCN1CCN(C(c2ccc(OC)cc2)C(O)C(=O)c2c[nH]c3ccccc23)CC1` (configuration not stated) has an inhibition of 1.81%.
For `CCOc1ccccc1C(C(=O)NC1CCCCC1)N(C(=O)c1csnn1)C1CC1` (configuration not stated), the inhibition was -6.88%.
In the case of `CC1(C)CC(=O)c2c(O)cc(OCc3ccc([N+](=O)[O-])cc3)cc2O1`, the inhibition is reported as 8.3%.
With `COC(=O)c1ccc(COc2cc(O)c3c(c2)OC(C)(C)CC3=O)cc1` the inhibition was 20.4%.
Work on `N=C(c1ccc([N+](=O)[O-])cc1)N1CCCCC1` yielded an inhibition of 8.06%.
In the case of `O=C1CCN(Cc2ccccc2)CCN1CCSc1ccccc1`, the inhibition is reported as -0.68%.
`CCOc1ccccc1N(CC(=O)Nc1ccc2c(c1)OCO2)S(C)(=O)=O` gave an inhibition of -15.7%.
With `O=C(Nc1cc(-c2nc3ncccc3o2)ccc1Cl)c1ccc([N+](=O)[O-])o1` the inhibition was -1.99%.
With `COc1ccc(C(=O)Nc2cccc(-c3nc4ncccc4o3)c2C)cc1` the inhibition was 2.93%.
For `COc1ccc(N2C(=O)C3C4c5ccccc5C(C=Nc5ccc(C)cc5C)(c5ccccc54)C3C2=O)cc1` (configuration not stated), the inhibition was 36.6%.
`COc1ccc(N2C(=O)C3C(C2=O)C3(c2ccccc2)c2ccccc2)cc1` (configuration not stated) gave an inhibition of 1.86%.
In the case of `Cn1c(=O)c2c(nc3n2CC(O)CN3c2ccc(O)cc2)n(C)c1=O` (configuration not stated), the inhibition is reported as -2.83%.
Work on `CCc1cccc2c(=O)c(C(=O)NCCN3CCOCC3)c[nH]c12` yielded an inhibition of -3.32%.
`CCc1cccc2c(C(=S)N3CCOCC3)c[nH]c12` showed an inhibition of 3.01%.
`CCc1cccc2c(C(=O)COC(=O)c3ccc(O)cc3)c[nH]c12` showed an inhibition of -5.92%.
For `CCc1cccc2c(C(=O)COC(=O)c3ccccc3)c[nH]c12`, the inhibition was 0.69%.
Compound `O=C(NCc1ccccc1)c1cccc(Br)n1` has an inhibition of 2.81%.
Compound `CC(C)n1cc(CNC(=O)C2CCC(=O)N(Cc3ccccc3F)C2)cn1` (configuration not stated) has an inhibition of 5.12%.
For `O=C(OCc1ccc([N+](=O)[O-])cc1)C1CC(=O)N(Cc2ccccc2)C1` (configuration not stated), the inhibition was 6.8%.
Compound `COCCN(C(=O)c1cccc(N2C(=O)CCC2=O)c1)c1nc(-c2ccc([N+](=O)[O-])cc2)cs1` has an inhibition of 31.4%.
`Cc1cc(C)n(CCC(=O)N=Nc2c(O)[nH]c3ccccc23)n1` gave an inhibition of 3.85%.
For `CCC1CCCCN1CCCNC(=O)CSc1nc2nc(C)c(Cc3ccccc3Cl)c(C)n2n1` (configuration not stated), the inhibition was 4.72%.
`COc1ccccc1N1CCN(/N=C\c2ccccc2)CC1` showed an inhibition of 4.03%.
Compound `Cc1ccc(N2CCN(/N=C/C(Cl)=C/c3ccccc3)CC2)cc1` has an inhibition of 4.03%.
`O=C(Nc1ccc2c3c(cccc13)CC2)c1cccc([N+](=O)[O-])c1` showed an inhibition of -7.19%.
Work on `Cc1c(C(=O)Nc2ccc3c4c(cccc24)CC3)cccc1[N+](=O)[O-]` yielded an inhibition of 27.6%.
`COc1ccc(-c2cc(C)no2)cc1S(=O)(=O)N1CCN(C(=O)c2ccco2)CC1` showed an inhibition of -7.17%.
`CC(C)Cc1ccc(C(C)C(=N)N)cc1` (configuration not stated) showed an inhibition of 6.85%.
Compound `COc1ccc(CCN=C(N)C(C)c2ccccc2)cc1OC` (configuration not stated) has an inhibition of -10.7%.
`CCOC(=O)c1c(-c2ccc(Cl)cc2)csc1NC(=O)CNCc1ccco1` showed an inhibition of 3.78%.
Compound `CCOC(=O)c1c(-c2ccc(OC)cc2)csc1NC(=O)CSc1ccccc1` has an inhibition of 3.36%.
With `COC(=O)c1c(NC(C)=O)sc(C(=O)N2CCOCC2)c1C` the inhibition was 2.88%.
For `COC(=O)c1c(NC(=O)C(C)C)sc(C(=O)N2CCOCC2)c1C`, the inhibition was -8.29%.
In the case of `S=C(NCc1ccncc1)Nc1cc(Cl)cc(Cl)c1`, the inhibition is reported as 69.9%.
`O=C(CCc1nnc(CCCCc2ccccc2)o1)NCCC1CCCCO1` (configuration not stated) gave an inhibition of -2.58%.
`CN(C(=O)CCc1nnc(-c2ccc(-c3ccccc3)cc2)o1)C1CCOCC1` showed an inhibition of -8.56%.
Work on `COC(c1ccccc1)c1nnc(CCC(=O)N(C)CCCC2CCCC2)o1` (configuration not stated) yielded an inhibition of 3.33%.
`O=C(CCc1nnc(CCCc2ccccc2)o1)NCCc1ccccc1` gave an inhibition of 3.96%.
`COc1ccc(C2=CSC3=NCCN23)cc1` gave an inhibition of 4.38%.
Work on `CCC(=NCc1cccnc1)c1c(O)n(Cc2ccccc2)c(=O)[nH]c1=O` yielded an inhibition of -0.2%.
For `COc1ccc(NC(=O)Cn2c(=O)n(-c3ccccc3)c(=O)c3oc4ccccc4c32)c(OC)c1`, the inhibition was -0.2%.
Work on `CC1(C)CC(=O)CC(=Nc2ccc(C(=O)O)cc2)C1` yielded an inhibition of 2.32%.
Work on `COc1ccc(OC)c(C(c2nnnn2Cc2ccccc2)N2CCN(C)CC2)c1` (configuration not stated) yielded an inhibition of 5.62%.
`O=[N+]([O-])c1cc(/C=N/N2CCCCC2)ccc1Cl` showed an inhibition of 1.34%.
Work on `Cc1ccc(CN2CCN(/N=C\c3cccc([N+](=O)[O-])c3)CC2)cc1` yielded an inhibition of 55.9%.
`Nc1c2c(nc3ccn(-c4ccccc4)c(=O)c13)CCCCC2` showed an inhibition of 3.82%.
Work on `Nc1c2c(nc3ccccc13)CCC2` yielded an inhibition of -1.89%.
For `CCNC(=O)c1nc[nH]c1C(=O)NCC`, the inhibition was -0.32%.
`COc1ccc2c(c1OC)C(=O)N1c3ccccc3COC21` (configuration not stated) showed an inhibition of -4.65%.
Compound `CC1CC(C)CN(C(=O)c2cc3c(=O)n4ccccc4nc3s2)C1` (configuration not stated) has an inhibition of 9.39%.
In the case of `COc1cccc(CNS(=O)(=O)c2cccc(S(=O)(=O)N3CCOCC3)c2)c1`, the inhibition is reported as 5.34%.
With `COc1ccccc1C1CC(c2ccc(Cl)cc2Cl)Nc2nc(N)nn21` (configuration not stated) the inhibition was -6.06%.
`O=C(COc1ccc(F)cc1)NNC(=O)c1cc2ccccc2oc1=O` showed an inhibition of -1.43%.
For `O=C(COc1ccccc1)NNC(=O)c1cc2ccccc2oc1=O`, the inhibition was -4.55%.
Work on `CCOc1cc(N2CCOCC2)c(OCC)cc1NC(=O)c1ccc(OC)c(S(=O)(=O)N2CCOCC2)c1` yielded an inhibition of -2.5%.
For `Cc1c(NS(=O)(=O)c2cccc(C(=O)NCc3ccc(Cl)cc3)c2)c(=O)n(-c2ccccc2)n1C`, the inhibition was -7.86%.
With `CCOC(=O)c1csc(-c2ccc(OC)c(OC)c2)n1` the inhibition was 6.33%.
With `CCOC(=O)c1csc(N)n1` the inhibition was -3.93%.
For `O=C(Nc1cccc(Cl)c1)NC1CC2CCC(C1)N2Cc1cccs1` (configuration not stated), the inhibition was -7%.
Work on `CCOc1ccc(-n2c(-c3ccccc3)c[n+]3c2CCCCC3)cc1` yielded an inhibition of -7.91%.
`CCOc1ccc(-c2c[n+]3c(n2-c2ccccc2)CCCCC3)cc1` gave an inhibition of -9.73%.
In the case of `Cc1nc(NC(=O)COC(=O)C2CC2C)c(Cl)cc1Cl` (configuration not stated), the inhibition is reported as -3.52%.
`Cc1ccccc1Nc1nc(N)nc(COC(=O)c2ccccc2)n1` showed an inhibition of -4.25%.
Work on `Cc1ccccc1Nc1nc(N)nc(COC(=O)c2ccco2)n1` yielded an inhibition of 10.5%.
Work on `CC1CN(c2ccc([N+](=O)[O-])c(NCCOc3ccccc3)c2)CC(C)N1` (configuration not stated) yielded an inhibition of 18.3%.
`CC1CN(c2ccc([N+](=O)[O-])c(NCCOc3ccccc3)c2)CCN1` (configuration not stated) showed an inhibition of 22.7%.
With `Cc1csc2nc(O)c(C(=O)NCCC3=CCCCC3)c(=O)n12` the inhibition was 49.8%.
In the case of `Cc1csc2nc(O)c(C(=O)NCc3ccc4c(c3)OCO4)c(=O)n12`, the inhibition is reported as 28.7%.
Compound `O=C(NCc1ccc2c(c1)OCO2)c1c(F)c(F)c(F)c(F)c1F` has an inhibition of 4.75%.
Compound `O=C(NCCC1=CCCCC1)c1c(O)nc2ccccn2c1=O` has an inhibition of -7.18%.
